Reference: PubChem BioAssay (NCI)
Compounds without any hit were thinned out: in the full panel of roughly 79,000, 15% have a hit. Calls of active or inactive are those of the source. Cut-off read from the data, not from the text of the source: active = growth inhibition above about 70%; inactive = the rest. Where a SMILES comes first, the peptide text is derived from it. The star is where a group is joined. Trt = c1ccc(C(c2ccccc2)(c2ccccc2)*)cc1; Cbz = O=C(OCc1ccccc1)*

Columns and labels:
[1] = NCI Yeast Anticancer Drug Screen. Data for the rad50 strain (AID 155);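 note: 0% = growth of vehicle-only cultures of the same strain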; conditions: S. cerevisiae rad50 strain growth inhibition, stronger effect = higher value
How it was run: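 Growth of the mutant yeast was measured after compound exposure and referenced to vehicle-treated cultures.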

[2] = NCI Yeast Anticancer Drug Screen. Data for the mec2-1 strain (AID 157); conditions: S. cerevisiae mec2-1 strain, stronger effect = higher value
How it was run: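 Each compound was tested on mec2-1 yeast, a strain altered in DNA damage repair or cell cycle control. Growth inhibition is reported relative to vehicle.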

[3] = NCI Yeast Anticancer Drug Screen. Data for the sgs1 mgt1 strain (AID 161);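 note: 0% = growth of cultures given vehicle only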; conditions: S. cerevisiae sgs1 mgt1 strain, stronger effect = higher value
How it was run: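 Mutant yeast exposed to compound; growth scored against vehicle-only wells.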

[4] = NCI Yeast Anticancer Drug Screen. Data for the cln2 rad14 strain (AID 165);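 note: 0% = growth equal to vehicle treated cultures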; conditions: S. cerevisiae cln2 rad14 strain, stronger effect = higher value
How it was run: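 Test compounds were added to cln2 rad14 yeast cultures; inhibition of growth was then determined by comparison with vehicle treatment.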

[5] = NCI Yeast Anticancer Drug Screen. Data for the bub3 strain (AID 167); conditions: S. cerevisiae bub3 mutant strain, stronger effect = higher value
How it was run: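 Whole-cell yeast assay. The mutant strain was incubated with compounds, and growth inhibition was determined by comparison with vehicle-treated cells.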

[6] = NCI Yeast Anticancer Drug Screen. Data for the mlh1 rad18 strain (AID 175); conditions: S. cerevisiae mlh1 rad18 strain growth inhibition, stronger effect = higher value
How it was run: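 Inhibition values reflect reduced growth of mutant yeast versus vehicle-treated controls following compound exposure; the mutations affect DNA damage repair.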

[7] = at 5.0 µM (retest, dose inferred, filed as 0.5)
[8] = at 50.0 µM (retest, dose inferred, filed as 5.0)

Measured: growth inhibition

C1Cc2c3c4c(c5c2C(C1)CCC5)CCCC4CCC3
inactive: [1]; [7] -5% | [1]; [8] 8% | [1]; at 50.0 µM -11.5% | [2]; [7] 1% | [2]; [8] 17% | [2]; at 50.0 µM 10.3% | [3]; [7] -1% | [3]; [8] 13% | [3]; at 50.0 µM 0% | [4]; [7] 3% | [4]; [8] -1% | [4]; at 50.0 µM 34.2% | [5]; [7] 15% | [5]; [8] 8% | [5]; at 50.0 µM -0.85% | [6]; [7] -1% | [6]; [8] 10% | [6]; at 50.0 µM -2.25%

Nc1ccc(C(=O)Nc2ccc(C(=O)Nc3ccc(/C=C/c4ccc(NC(=O)c5ccc(N)cc5)cc4S(=O)(=O)O)c(S(=O)(=O)O)c3)cc2)cc1
inactive: [1]; [7] -2% | [1]; at 50.0 µM 68.5% | [2]; [7] -21% | [3]; [7] 3% | [3]; at 50.0 µM 69.3% | [4]; [7] 16% | [4]; [8] 39% | [4]; at 50.0 µM 18.3% | [5]; [7] -15% | [6]; [7] -15% | [6]; [8] 61%
active: [1]; [8] 87% | [2]; [8] 76% | [2]; at 50.0 µM 72.8% | [3]; [8] 78% | [5]; [8] 82% | [5]; at 50.0 µM 70.4% | [6]; at 50.0 µM 74.2%

O=C1C=CC(=O)N1c1ccccc1[N+](=O)[O-]
active: [1]; [7] 98% | [1]; [8] 99% | [1]; at 50.0 µM 99.5% | [2]; [7] 99% | [2]; [8] 100% | [2]; at 50.0 µM 99.5% | [3]; [7] 98% | [3]; [8] 99% | [3]; at 50.0 µM 99.4% | [4]; [7] 90% | [4]; [8] 99% | [4]; at 50.0 µM 99.6% | [5]; [7] 97% | [5]; [8] 100% | [5]; at 50.0 µM 99.5% | [6]; [7] 98% | [6]; [8] 100% | [6]; at 50.0 µM 99.5%

COc1ccc2c(c1)CCC1C2CCC2(C)C(=O)C(SC3=NC=NC4=NC=NC43)CC12 (stereo not given)
active: [1]; [8] 97% | [1]; at 50.0 µM 97% | [2]; [8] 99% | [2]; at 50.0 µM 92.7% | [3]; [8] 99% | [3]; at 50.0 µM 96.7% | [4]; [8] 98% | [4]; at 50.0 µM 91.8% | [5]; [8] 97% | [5]; at 50.0 µM 92.2% | [6]; [8] 98% | [6]; at 50.0 µM 96.2%
inactive: [1]; [7] 24% | [2]; [7] 25% | [3]; [7] 49% | [4]; [7] -3% | [5]; [7] 19% | [6]; [7] 20%

CCCC(=O)Oc1ccc([N+](=O)[O-])cc1
inactive: [1]; [7] 4% | [1]; [8] 23% | [1]; at 50.0 µM 28.4% | [2]; [7] 2% | [2]; [8] 13% | [2]; at 50.0 µM 29% | [3]; [7] -1% | [3]; [8] 8% | [3]; at 50.0 µM 11.1% | [4]; [7] 2% | [4]; [8] 6% | [4]; at 50.0 µM 34.9% | [5]; [7] 4% | [5]; [8] 12% | [5]; at 50.0 µM 4.5% | [6]; [7] 4% | [6]; [8] 13% | [6]; at 50.0 µM 13.1%

CCOC(=O)CCC(NC(=O)C(CSC(c1ccccc1)(c1ccccc1)c1ccccc1)NC(=O)OCc1ccccc1)C(=O)NC(CCC(=O)OCC)C(=O)NC(CCC(=O)OCC)C(=O)NC(CCC(=O)OCC)C(=O)NC(CSC(c1ccccc1)(c1ccccc1)c1ccccc1)C(=O)OC (stereo not given) (Cbz-C(Trt)E(OEt)E(OEt)E(OEt)E(OEt)C(Trt)-OMe; configuration not given here)
inactive: [1]; [7] 1% | [1]; [8] 67% | [2]; [7] -7% | [2]; [8] 63% | [3]; [7] -1% | [3]; [8] 61% | [3]; at 50.0 µM 68% | [4]; [7] 7% | [5]; [7] -4% | [5]; [8] 58% | [6]; [7] 2%
active: [1]; at 50.0 µM 74.2% | [2]; at 50.0 µM 75.8% | [4]; [8] 70% | [4]; at 50.0 µM 82.3% | [5]; at 50.0 µM 72.2% | [6]; [8] 73% | [6]; at 50.0 µM 75.6%

O=C(O)C(O)C(O)C(OC1OC(CO)C(O)C(O)C1O)C(O)CO.[Br][Pt].[NH-]C1CCCCC1[NH-] (stereo not given)
active: [1]; [8] 97% | [2]; [8] 88% | [3]; [7] 89% | [3]; [8] 99% | [3]; at 50.0 µM 89.5% | [4]; [8] 72% | [4]; at 50.0 µM 72% | [5]; [7] 79% | [5]; [8] 97% | [5]; at 50.0 µM 83.6% | [6]; [8] 98%
inactive: [1]; [7] 50% | [1]; at 50.0 µM 67.8% | [2]; [7] 65% | [2]; at 50.0 µM 62.9% | [4]; [7] 24% | [6]; [7] 69% | [6]; at 50.0 µM 56%

O=C(O)c1ccccc1N=N/C(=N\Nc1cc(S(=O)(=O)O)ccc1O)c1ccccc1
active: [1]; [8] 85% | [3]; [8] 95% | [5]; [8] 97% | [6]; [8] 74%
inactive: [1]; [7] -7% | [1]; at 50.0 µM 48.4% | [2]; [7] -5% | [2]; [8] 49% | [2]; at 50.0 µM 20.5% | [3]; [7] -3% | [3]; at 50.0 µM 46.5% | [4]; [7] -3% | [4]; [8] 47% | [4]; at 50.0 µM -32% | [5]; [7] 1% | [5]; at 50.0 µM 38.8% | [6]; [7] -4% | [6]; at 50.0 µM 44.5%

O=C1Nc2c(Cl)cc(Cl)cc2/C1=N/N=C/c1ccccc1O
active: [3]; at 50.0 µM 87.2% | [4]; at 50.0 µM 89.8% | [5]; at 50.0 µM 88.2% | [6]; [8] 72% | [6]; at 50.0 µM 91%
inactive: [1]; [7] 12% | [1]; [8] 41% | [1]; at 50.0 µM 3.5% | [2]; [7] 13% | [2]; [8] 42% | [2]; at 50.0 µM 17.1% | [3]; [7] 10% | [3]; [8] 41% | [4]; [7] 15% | [4]; [8] 48% | [5]; [7] 18% | [5]; [8] 54% | [6]; [7] 15%

N#CC(=C1C=CC(=NO)C=C1)c1cccc2ccccc12
inactive: [1]; [7] 36% | [2]; [7] 15% | [3]; [7] 39% | [4]; [7] 3% | [5]; [7] 5% | [6]; [7] 28%
active: [1]; [8] 91% | [1]; at 50.0 µM 93.2% | [2]; [8] 94% | [2]; at 50.0 µM 95.5% | [3]; [8] 92% | [3]; at 50.0 µM 93.1% | [4]; [8] 91% | [4]; at 50.0 µM 90.2% | [5]; [8] 91% | [5]; at 50.0 µM 96.2% | [6]; [8] 91% | [6]; at 50.0 µM 87.8%
